Here are results for 29 molecules from the supplement of paper PMC7724964.

Common to all, as to experiment: phage ELISA signal ratio (GST-PRM binding over GST background); higher = stronger binding of peptide-phage to the PRM
In assay [1] the target is DOK5 130-237 IRS (domain begin residue: 130, domain end residue: 237), Q9P104. In a few lines: (§1)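 Human peptide recognition domains were expressed in 96-well plates as fusions to the C-terminus of glutathione S-transferase (GST) and selected against an M13 phage library displaying randomized hexadecapeptides, cysteine-free and glycine-flanked, on the gene-8 major coat protein. Five selection rounds were run, and approximately 48 individual clones from rounds 4 and 5 were tested by phage ELISA. Each value is the ELISA signal on the GST-domain fusion divided by the signal on GST alone. Positive clones were sequenced.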

The target of assay [2] is T1, DOK2 146-252 IRS (domain begin residue: 146, domain end residue: 252), O60496.
T1 chain: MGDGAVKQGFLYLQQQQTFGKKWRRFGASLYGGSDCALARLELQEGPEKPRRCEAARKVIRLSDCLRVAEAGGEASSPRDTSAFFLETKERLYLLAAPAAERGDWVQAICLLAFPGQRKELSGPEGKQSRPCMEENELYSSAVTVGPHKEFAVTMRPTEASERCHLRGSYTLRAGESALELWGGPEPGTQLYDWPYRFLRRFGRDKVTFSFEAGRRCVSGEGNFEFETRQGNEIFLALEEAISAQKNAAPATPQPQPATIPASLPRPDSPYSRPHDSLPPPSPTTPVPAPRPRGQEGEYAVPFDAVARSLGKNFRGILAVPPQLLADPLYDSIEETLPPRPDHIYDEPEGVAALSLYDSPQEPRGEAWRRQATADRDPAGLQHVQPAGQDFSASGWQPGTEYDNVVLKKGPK
In a few lines: as §1

The target of assay [3] is T2, DVL1 406-503 DEP (domain begin residue: 406, domain end residue: 503), O14640.
T2 chain: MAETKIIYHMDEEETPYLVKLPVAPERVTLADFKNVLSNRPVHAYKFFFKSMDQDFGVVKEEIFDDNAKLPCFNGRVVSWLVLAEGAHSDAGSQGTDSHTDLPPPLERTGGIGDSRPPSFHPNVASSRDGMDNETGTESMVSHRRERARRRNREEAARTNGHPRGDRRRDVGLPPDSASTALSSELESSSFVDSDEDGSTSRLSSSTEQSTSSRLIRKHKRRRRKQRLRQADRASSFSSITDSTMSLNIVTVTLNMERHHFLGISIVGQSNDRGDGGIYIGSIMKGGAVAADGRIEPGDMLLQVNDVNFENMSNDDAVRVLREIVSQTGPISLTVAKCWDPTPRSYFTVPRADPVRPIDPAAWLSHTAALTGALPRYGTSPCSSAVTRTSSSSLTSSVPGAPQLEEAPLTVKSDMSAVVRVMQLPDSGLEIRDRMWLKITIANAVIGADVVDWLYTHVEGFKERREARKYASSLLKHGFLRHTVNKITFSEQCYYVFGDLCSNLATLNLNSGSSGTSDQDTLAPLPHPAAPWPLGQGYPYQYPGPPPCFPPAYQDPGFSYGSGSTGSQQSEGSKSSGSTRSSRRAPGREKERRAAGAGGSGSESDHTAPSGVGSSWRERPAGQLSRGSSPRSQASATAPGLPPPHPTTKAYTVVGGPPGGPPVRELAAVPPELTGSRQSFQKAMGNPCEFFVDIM
The gist of the method: as §1

Assay [4] concerns the target T3, DOK3 213-322 IRS (domain begin residue: 213, domain end residue: 322), Q7L591.
T3 chain: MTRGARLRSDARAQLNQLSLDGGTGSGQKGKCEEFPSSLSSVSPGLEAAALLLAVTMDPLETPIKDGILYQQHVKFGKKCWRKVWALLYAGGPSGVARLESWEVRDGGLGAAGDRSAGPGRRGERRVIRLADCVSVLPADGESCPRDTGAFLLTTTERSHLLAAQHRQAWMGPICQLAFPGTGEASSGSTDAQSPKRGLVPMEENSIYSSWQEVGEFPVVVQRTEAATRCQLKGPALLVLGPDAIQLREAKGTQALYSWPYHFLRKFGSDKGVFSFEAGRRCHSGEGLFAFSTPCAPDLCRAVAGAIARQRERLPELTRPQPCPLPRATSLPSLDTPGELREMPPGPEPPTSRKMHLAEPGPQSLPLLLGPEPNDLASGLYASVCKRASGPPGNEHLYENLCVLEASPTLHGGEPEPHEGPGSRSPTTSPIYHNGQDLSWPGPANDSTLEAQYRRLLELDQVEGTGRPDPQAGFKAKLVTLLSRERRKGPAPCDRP
In a few lines:
as §1

The target of assay [5] is DYNLL1 1-89 Dynein_light (domain begin residue: 1, domain end residue: 89), P63167. In a few lines: as §1
Sequence of DYNLL1 1-89 Dynein_light (domain begin residue: 1, domain end residue: 89), P63167 (P63167 whole entry): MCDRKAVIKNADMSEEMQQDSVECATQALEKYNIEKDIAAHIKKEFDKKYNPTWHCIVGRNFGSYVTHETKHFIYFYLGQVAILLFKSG
For assay [6], the target named is DOK4 130-237 IRS (domain begin residue: 130, domain end residue: 237), Q8TEW6. The gist of the method: as §1
Sequence of DOK4 130-237 IRS (domain begin residue: 130, domain end residue: 237), Q8TEW6 (Q8TEW6 whole entry): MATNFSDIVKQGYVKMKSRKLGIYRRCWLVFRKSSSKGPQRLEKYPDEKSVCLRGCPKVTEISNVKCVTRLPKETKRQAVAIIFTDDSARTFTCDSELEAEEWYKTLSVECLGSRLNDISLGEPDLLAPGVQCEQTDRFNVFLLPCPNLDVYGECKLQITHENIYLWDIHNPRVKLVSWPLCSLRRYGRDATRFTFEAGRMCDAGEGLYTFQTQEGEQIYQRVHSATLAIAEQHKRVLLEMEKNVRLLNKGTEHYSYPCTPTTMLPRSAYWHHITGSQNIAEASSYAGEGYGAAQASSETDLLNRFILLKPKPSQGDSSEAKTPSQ
For assay [7], the target named is T4, DVL2 416-511 DEP (domain begin residue: 416, domain end residue: 511), O14641.
T4 chain: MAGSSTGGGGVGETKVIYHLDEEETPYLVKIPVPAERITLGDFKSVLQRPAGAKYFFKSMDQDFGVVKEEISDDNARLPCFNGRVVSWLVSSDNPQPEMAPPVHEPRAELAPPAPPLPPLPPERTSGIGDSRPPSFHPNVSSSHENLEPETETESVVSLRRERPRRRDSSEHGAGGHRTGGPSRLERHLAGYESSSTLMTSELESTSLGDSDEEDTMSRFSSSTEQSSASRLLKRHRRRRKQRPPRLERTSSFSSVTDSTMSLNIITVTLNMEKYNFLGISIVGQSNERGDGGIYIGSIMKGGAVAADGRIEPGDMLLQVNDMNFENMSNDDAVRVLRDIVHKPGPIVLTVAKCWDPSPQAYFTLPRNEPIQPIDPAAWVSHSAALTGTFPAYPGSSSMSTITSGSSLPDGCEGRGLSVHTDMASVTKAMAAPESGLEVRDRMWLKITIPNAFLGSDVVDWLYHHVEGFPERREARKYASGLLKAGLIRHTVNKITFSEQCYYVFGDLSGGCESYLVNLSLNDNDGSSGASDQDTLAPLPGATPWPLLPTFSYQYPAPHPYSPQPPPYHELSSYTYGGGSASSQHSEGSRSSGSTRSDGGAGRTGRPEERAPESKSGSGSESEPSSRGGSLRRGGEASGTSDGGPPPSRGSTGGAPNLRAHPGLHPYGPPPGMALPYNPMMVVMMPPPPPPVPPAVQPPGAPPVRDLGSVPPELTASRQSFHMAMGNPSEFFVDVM
In a few lines:
as §1

Assay [8] has as its target T5, DOK7 105-219 IRS (domain begin residue: 105, domain end residue: 219), Q18PE1.
T5 chain: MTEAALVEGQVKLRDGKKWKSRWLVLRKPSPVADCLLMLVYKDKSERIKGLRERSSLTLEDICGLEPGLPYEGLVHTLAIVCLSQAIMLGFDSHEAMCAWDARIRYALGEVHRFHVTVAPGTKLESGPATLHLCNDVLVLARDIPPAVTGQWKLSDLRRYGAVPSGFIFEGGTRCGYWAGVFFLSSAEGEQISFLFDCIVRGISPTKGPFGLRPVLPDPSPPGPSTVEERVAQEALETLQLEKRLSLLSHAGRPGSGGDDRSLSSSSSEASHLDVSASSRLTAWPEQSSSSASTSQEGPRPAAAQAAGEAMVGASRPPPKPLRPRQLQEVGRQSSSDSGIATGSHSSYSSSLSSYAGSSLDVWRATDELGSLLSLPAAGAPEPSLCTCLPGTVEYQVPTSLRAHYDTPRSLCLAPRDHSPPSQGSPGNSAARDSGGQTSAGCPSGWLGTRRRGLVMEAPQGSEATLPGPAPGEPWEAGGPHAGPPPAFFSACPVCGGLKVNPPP
The gist of the method: as §1

In assay [9] the target is T6, DVL3 407-503 DEP (domain begin residue: 407, domain end residue: 503), Q92997.
T6 chain: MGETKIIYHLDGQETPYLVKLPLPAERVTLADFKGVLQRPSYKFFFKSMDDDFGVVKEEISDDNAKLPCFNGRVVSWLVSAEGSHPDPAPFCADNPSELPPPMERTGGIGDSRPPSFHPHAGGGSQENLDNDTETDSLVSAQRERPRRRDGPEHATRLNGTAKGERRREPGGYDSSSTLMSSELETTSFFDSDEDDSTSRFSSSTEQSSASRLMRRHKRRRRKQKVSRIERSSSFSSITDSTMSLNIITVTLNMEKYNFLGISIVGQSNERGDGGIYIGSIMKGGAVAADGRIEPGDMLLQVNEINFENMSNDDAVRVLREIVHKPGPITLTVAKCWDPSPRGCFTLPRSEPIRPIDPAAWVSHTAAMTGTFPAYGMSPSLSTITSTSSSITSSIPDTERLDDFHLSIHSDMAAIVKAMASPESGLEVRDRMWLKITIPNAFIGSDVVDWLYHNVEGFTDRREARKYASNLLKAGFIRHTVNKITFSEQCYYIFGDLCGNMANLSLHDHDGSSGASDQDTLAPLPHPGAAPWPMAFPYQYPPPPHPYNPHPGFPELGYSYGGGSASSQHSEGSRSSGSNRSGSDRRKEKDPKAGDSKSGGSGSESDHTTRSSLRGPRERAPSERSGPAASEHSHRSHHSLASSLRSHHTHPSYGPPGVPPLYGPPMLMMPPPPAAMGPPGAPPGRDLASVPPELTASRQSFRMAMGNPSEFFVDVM
In a few lines: as §1

B1: unnamed (peptide)
chain: GVGWAKQIEWTVSPMM
Consider B1, for which the “phage ELISA signal ratio” value in [1] amounted to 3.95.

B2: unnamed (peptide)
chain: PYTWYENPLWVPSPME
For the molecule B2, the “phage ELISA signal ratio” value in assay [2] was 15.2.

B3: unnamed (peptide)
chain: VHWTLQSVTDWKWVPQ
In the case of B3, in [3], the “phage ELISA signal ratio” value came to 31.9.

B4: unnamed (peptide)
chain: WEWSQEIWLPPHMMVD
In the case of B4, in assay [4], the “phage ELISA signal ratio” value turned out to be 12.3.

B5: unnamed (peptide)
chain: VQTDPWVGQLGDFMFV
Turning to B5, in assay [5], the “phage ELISA signal ratio” value worked out at 17.1.

B6: unnamed (peptide)
chain: YELSWTHTPWSHFIAT
In the case of B6, in [6], the “phage ELISA signal ratio” value worked out at 6.86.

B7: unnamed (peptide)
chain: DDMIWQWQMNPIWMMD
Consider B7, for which the “phage ELISA signal ratio” value in assay [6] was 11.5.

B8: unnamed (peptide)
chain: LQTPDWMWAPNVLESM
Take B8: the “phage ELISA signal ratio” value in [5] came to 6.16.

B9: unnamed (peptide)
chain: PETPYFSDGMWWWVKP
B9: in [7], the “phage ELISA signal ratio” value was found to be 28.8.

B10: unnamed (peptide)
chain: YWFWNPEIMDAQYMPV
For the molecule B10, the “phage ELISA signal ratio” value in [7] turned out to be 7.02.

B11: unnamed (peptide)
chain: TQTSWWWSETPMFPFM
Consider B11, for which the “phage ELISA signal ratio” value in [5] was determined as 3.08.

B12: unnamed (peptide)
chain: LWFWDVETGNAYKTQE
With B12, the “phage ELISA signal ratio” value in assay [7] was determined as 14.1.

B13: unnamed (peptide)
chain: VIWTWNPMAGMEAWNI
B13: in [6], the “phage ELISA signal ratio” value was 5.11.

B14: unnamed (peptide)
chain: EMWYWDAVQGVPYKQG
On to B14, for which, in assay [7], the “phage ELISA signal ratio” value amounted to 23.9.

B15: unnamed (peptide)
chain: VVNEQHGWKWMILEHE
For B15, the “phage ELISA signal ratio” value in assay [2] stood at 20.7.

B16: unnamed (peptide)
chain: AYYWSITLGDIVYMVD
In the case of B16, the “phage ELISA signal ratio” value in assay [7] was 16.1.

B17: unnamed (peptide)
chain: EWVEWVSPWMVEHGDW
For B17, in [2], the “phage ELISA signal ratio” value turned out to be 17.8.

B18: unnamed (peptide)
chain: FETTWVLENGWWLPQA
With B18, the “phage ELISA signal ratio” value in [8] was 9.36.

B19: unnamed (peptide)
chain: DWVWTIPFEQVFSEVM
With B19, in [1], the “phage ELISA signal ratio” value was 4.96.

B20: unnamed (peptide)
chain: NQLRFNPQWTVPNFRN
In the case of B20, the “phage ELISA signal ratio” value in assay [4] was found to be 3.31.

B21: unnamed (peptide)
chain: QAVPMWQDEHGYWWWN
Turning to B21, the “phage ELISA signal ratio” value in assay [7] was found to be 33.3.

B22: unnamed (peptide)
chain: QFIVWENEYYEHWGGK
In the case of B22, in assay [2], the “phage ELISA signal ratio” value came out at 21.1.

B23: unnamed (peptide)
chain: EYKTMPWEEIMMPYNY
Regarding B23, in assay [4], the “phage ELISA signal ratio” value stood at 3.85.

B24: unnamed (peptide)
chain: VWEEVMTMEQWQWHNF
Turning to B24, the “phage ELISA signal ratio” value in assay [4] was 5.77.

B25: unnamed (peptide)
chain: WEWQFWQDYMAQFPSE
As for B25, the “phage ELISA signal ratio” value in assay [3] turned out to be 3.48.

B26: unnamed (peptide)
chain: TQTGMWDETDSREHWD
In the case of B26, the “phage ELISA signal ratio” value in assay [5] is 11.5.

B27: unnamed (peptide)
chain: MWYWDPGENTAIWVEQ
Take B27: in [7], the “phage ELISA signal ratio” value turned out to be 22.1.

B28: unnamed (peptide)
chain: WQMNHLEEWRAYAETL
In the case of B28, in assay [9], the “phage ELISA signal ratio” value came out at 24.2.

B29: unnamed (peptide)
chain: HLTGQEGDWIWHWLEN
On to B29, for which the “phage ELISA signal ratio” value in assay [2] was found to be 10.4.
